Values joined by “and” are separate entries in the source; they are usually repeats but may differ in a detail not shown here. Equal entries are not always repeated. The whole screen tested about 5,500 compounds, of which about 2,000 (36%) were called active. Not shown: some 18% with an inconclusive outcome. Cut-off read from the data, not from the text of the source: active = normalized growth mostly below about 0.91 (no sharp cut-off); inconclusive = no clear call, values can overlap the other calls; inactive = mostly above about 0.92. The list shows a part of the results.
Assay: chemical genetic growth profiling, strain panel (AID 1159580);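 note: tested at 20 µM; growth read once vehicle control cultures reached saturation at 30 °C; 1 = growth at the plate median or of vehicle wells; lower values mean less growth of the strain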
Conditions: S. cerevisiae deletion strains, growth OD

Measured: normalized growth

O=C1CC2OCC=C3CN4CC[C@]56c7ccccc7N1C5[C@H]2[C@H]3CC46 (some centres not stated)
inactive: locus YAL013W, strain DEP1, stronger effect = lower value 1 | locus YAL021C, strain ccr4, stronger effect = lower value 1.03 | locus YAL026C, strain drs2, stronger effect = lower value 1.03 | locus YAL030W, strain snc1, stronger effect = lower value 1.01 | locus YBL061C, strain skt5, stronger effect = lower value 1.01 | locus YBR009C, strain hhf1, stronger effect = lower value 1.02 | locus YBR021W, strain FUR4, stronger effect = lower value 1.01 | locus YBR023C, strain chs3, stronger effect = lower value 1.03 | locus YBR171W, strain sec66, stronger effect = lower value 1.03 | locus YBR229C, strain ROT2, stronger effect = lower value 1 | locus YBR231C, strain swc5, stronger effect = lower value 1.02 | locus YBR279W, strain paf1, stronger effect = lower value 1.03 | locus YCL011C, strain gbp2, stronger effect = lower value 1.03 | locus YCL016C, strain dcc1, stronger effect = lower value 1.03 | locus YCL029C, strain bik1, stronger effect = lower value 1 | locus YCL061C, strain MRC1, stronger effect = lower value 1.02 | locus YCL069W, strain vba3, stronger effect = lower value 1.02 | locus YCR088W, strain abp1, stronger effect = lower value 1.03 | locus YDL005C, strain med2, stronger effect = lower value 1.03 | locus YDL035C, strain GPR1, stronger effect = lower value 1.01 | locus YDL040C, strain nat1, stronger effect = lower value 1.03 | locus YDL074C, strain BRE1, stronger effect = lower value 1.02 | locus YDL101C, strain DUN1, stronger effect = lower value 1.01 | locus YDL134C, strain PPH21, stronger effect = lower value 1.01 | locus YDL185W, strain tfp1, stronger effect = lower value 0.983 | locus YDL192W, strain arf1, stronger effect = lower value 1 | locus YDR001C, strain nth1, stronger effect = lower value 1.03 | locus YDR069C, strain doa4, stronger effect = lower value 1.02 | locus YDR101C, strain arx1, stronger effect = lower value 0.992 | locus YDR137W, strain rgp1, stronger effect = lower value 1.05 | locus YDR150W, strain NUM1, stronger effect = lower value 1.01 | locus YDR159W, strain sac3, stronger effect = lower value 1.01 | locus YDR162C, strain NBP2, stronger effect = lower value 1.01 | locus YDR195W, strain ref2 1.1 | locus YDR297W, strain sur2, stronger effect = lower value 1.02 | locus YDR318W, strain mcm21, stronger effect = lower value 0.999 | locus YDR334W, strain swr1, stronger effect = lower value 1.01 | locus YDR335W, strain msn5, stronger effect = lower value 1.03 | locus YDR388W, stronger effect = lower value 1 | locus YDR392W, strain spt3, stronger effect = lower value 1.03 | locus YDR502C, strain sam2, stronger effect = lower value 1 | locus YEL003W, strain gim4, stronger effect = lower value 1.02 | locus YEL037C, strain rad23, stronger effect = lower value 1.03 | locus YEL061C, strain CIN8 (second series), stronger effect = lower value 1.02 | locus YEL061C, strain CIN8, stronger effect = lower value 1.01 | locus YER015W, strain faa2, stronger effect = lower value 1.03 | locus YER016W, strain bim1, stronger effect = lower value 1.02 | locus YER110C, stronger effect = lower value 0.996 | locus YER111C, strain swi4, stronger effect = lower value 1 | locus YER155C, strain BEM2 (second series), stronger effect = lower value 1.04 | locus YER155C, strain BEM2, stronger effect = lower value 1.02 | locus YER167W, strain BCK2, stronger effect = lower value 1.01 | locus YFR010W, strain ubp6, stronger effect = lower value 1.02 | locus YGL078C, strain dbp3, stronger effect = lower value 0.99 | locus YGL086W, strain mad1, stronger effect = lower value 0.998 | locus YGL167C, strain pmr1, stronger effect = lower value 1.02 | locus YGL173C, strain kem1, stronger effect = lower value 1.02 | locus YGL227W, strain vid30, stronger effect = lower value 1.03 | locus YGL240W, strain doc1, stronger effect = lower value 1.01 | locus YGL248W, strain PDE1, stronger effect = lower value 1.01 | locus YGL253W, strain hxk2, stronger effect = lower value 1.01 | locus YGR078C, strain PAC10, stronger effect = lower value 1.01 | locus YGR135W, strain pre9, stronger effect = lower value 0.982 | locus YGR229C, strain SMI1, stronger effect = lower value 1.03 | locus YGR252W, strain gcn5, stronger effect = lower value 0.914 | locus YHR013C, strain ard1, stronger effect = lower value 1.01 | locus YHR027C, strain rpn1, stronger effect = lower value 1.03 | locus YHR030C, strain SLT2, stronger effect = lower value 1 and 0.976 | locus YHR079C, strain IRE1 (second series), stronger effect = lower value 0.997 | locus YHR079C, strain IRE1, stronger effect = lower value 0.864 | locus YHR094C, strain hxt1, stronger effect = lower value 0.995 | locus YHR129C, strain ARP1, stronger effect = lower value 1.03 | locus YHR142W, strain chs7, stronger effect = lower value 1.03 | locus YHR200W, strain rpn10, stronger effect = lower value 1 | locus YIL066C, strain RNR3, stronger effect = lower value 1.01 | locus YIL073C, strain SPO22, stronger effect = lower value 1.02 | locus YIL125W, strain kgd1, stronger effect = lower value 1 | locus YIR030C, strain dcg1, stronger effect = lower value 1 | locus YJL092W, strain hpr5, stronger effect = lower value 1.02 | locus YJL095W, strain BCK1 (second series), stronger effect = lower value 1.03 | locus YJL095W, strain BCK1, stronger effect = lower value 1 and 0.974 | locus YJL115W, strain asf1, stronger effect = lower value 1 | locus YJL129C, strain trk1, stronger effect = lower value 1.05 | locus YJL134W, strain LCB3, stronger effect = lower value 1.01 | locus YJL154C, strain vps35, stronger effect = lower value 1.01 | locus YJL164C, strain tpk1, stronger effect = lower value 1.03 | locus YJL166W, strain qcr8, stronger effect = lower value 1.02 | locus YJL168C, strain set2, stronger effect = lower value 1 | locus YJL187C, strain SWE1 (second series), stronger effect = lower value 1.01 | locus YJL187C, strain SWE1, stronger effect = lower value 1.03 | locus YJR043C, strain POL32, stronger effect = lower value 0.997 | locus YJR066W, strain TOR1, stronger effect = lower value 0.961

— PubChem BioAssay AID1159580 (chemical genetic matrix, 2015)
